# “And” between values parts separate entries of the source, which are not always exact repeats. Equal entries are not always repeated. Inconclusive results are not listed. Entries that show only a call come without a potency. The source made the active and inactive calls. Unless noted, calls follow the shape of the dose curve; as a rule, active = well fitted curve in the direction sought with a large enough effect; inconclusive = small, poorly fitted or top-dose-only effect, or another doubt; inactive = no such curve, though single readings can be large; an effect the other way counts as inactive or inconclusive.
# What was measured:
# [1] = Quantitative high throughput screen for delayed death inhibitors of the malarial parasite plastid, 48 hour incubation (AID 488752); also: nearly all actives have a fitted effect of over 65% in size
# Outline: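 Luciferase-expressing P. falciparum in RBCs, 2% Hct, 0.1% parasitemia final; RPMI 1640 + 0.5% Albumax; 48 h, 37 C, 5% CO2; luminescence readout, signal drop = growth inhibition.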
# [2] = target: Thioredoxin reductase 1, cytoplasmic (Rattus norvegicus) (UniProt O89049); experiment: qHTS Assay for Substrates of Mammalian Selenoprotein Thioredoxin Reductase 1 (TrxR1) (AID 488772);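 also: series mostly up to about 57 µM; a drop in NADPH fluorescence below the no-compound background marks a TrxR1 substrate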
# Outline: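 In this dual-purpose format, potential substrates are identified from the first fluorescence read after selenite addition, not from the 8-minute delta. Rat enzyme is preincubated with NADPH and then with compound at ~22 deg C.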
# [3] = target: Thioredoxin reductase 1, cytoplasmic (Rattus norvegicus) (UniProt O89049); experiment: qHTS Assay for Inhibitors of Mammalian Selenoprotein Thioredoxin Reductase 1 (TrxR1) (AID 488773); settings: Potency: inhibition;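 also: drop in NADPH fluorescence over an 8 min run after selenite addition; series mostly up to about 57 µM; nearly all actives have a fitted effect of over 40% in size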
# Outline: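 Inhibition is scored from the loss of NADPH fluorescence between first and last reads of an 8-min kinetic run. Selenite (400 uM) was the substrate, added after 15 min compound preincubation at room temperature.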
# [4] = target: Flap endonuclease 1 (Homo sapiens) (UniProt P39748); experiment: qHTS Validation Assay for the Inhibitors of Human Flap endonuclease 1 (FEN1) (AID 488816)
# Outline: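 qHTS format: compounds and 10 nM FEN1 incubated 15 min at room temperature before adding 50 nM substrate. Cleavage followed by reads at 0 and 15 min; normalized data fitted to a four-parameter Hill curve.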
# [5] = target: Methanococcus maripaludis chaperonin (MmCpn) (UniProt Q6LX38); experiment: High-Throughput Screening for Modulators of Cytosolic Chaperonin Activity: MmCpn Primary Screen (AID 488978);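 also: 50 nM MmCpn enzyme hydrolysing 30 µM ATP at 37 °C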
# Outline: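 MmCpn (50 nM final) was preincubated with compound 5 min at RT, then 30 uM ATP (final) was added and the reaction ran 10 min at 37C. ADP produced was detected by Transcreener HTRF (ex 320 nm; em 590/665 nm).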
# [6] = target: Transient receptor potential cation channel subfamily V member 1 (Homo sapiens) (UniProt Q8NER1); experiment: HTS Assay for Compounds that Act as Enhancers of the Vanilloid Receptor 1 (AID 488979)
# Outline: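 Calcium influx kinetics via Fluo-8 (480/520 nm) in TRPV1-expressing cells, 2000/well cultured overnight at 35.5C. Compound-alone read 3 min (agonist phase), followed by EC20 capsaicin challenge for 2 min (enhancer phase).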
# [7] = target: Thyrotropin receptor (Homo sapiens) (UniProt P16473); experiment: qHTS Assay for Antagonists of the Thyroid Stimulating Hormone Receptor (AID 488980); also: series mostly up to about 58 µM
# Outline: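 HEK293 cells transfected with human TSHR, suspended in HEPES-buffered HBSS with 70 uM RO 20-1724, were treated with compounds plus TSH at EC80 (4 nM final). cAMP was measured by competitive HTRF (cryptate anti-cAMP antibody, cAMP-d2 acceptor).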
# [8] = target: D(1A) dopamine receptor (Homo sapiens) (UniProt P21728); experiment: HTS Assay for Allosteric Agonists of the Human D1 Dopamine Receptor: Primary Screen for Agonists (AID 488981)
# Outline: (§1)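 Calcium flux in an inducible, force-coupled HEK293 Trex D1 line (overnight at 30 C): agonist mode is the 180 s kinetic read after compound; potentiator mode is the following 180 s read after dopamine at EC20.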
# [9] = target: D(1A) dopamine receptor (Homo sapiens) (UniProt P21728); experiment: HTS Assay for Allosteric Agonists of the Human D1 Dopamine Receptor: Primary Screen for Potentiators (AID 488982)
# Outline: as §1
# [10] = target: D(1A) dopamine receptor (Homo sapiens) (UniProt P21728); experiment: HTS Assay for Allosteric Agonists of the Human D1 Dopamine Receptor: Primary Screen for Antagonists (AID 488983);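 also: calcium flux response to an EC80 dopamine challenge measured with no-wash dye; nearly all actives have a fitted effect of over 65% in size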
# Outline: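 Calcium flux readout, no-wash dye, inducible HEK293 T-REx D1 line (force-coupled). Compound added after 10 s baseline, 180 s kinetic read; then dopamine at EC80, further 180 s read.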
# [11] = Validation screen for small molecules that induce genotoxicity in human embryonic kidney (HEK293T) cells expressing luciferase-tagged ELG1 (AID 493106)
# Outline: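 qHTS format; 2,000 HEK293T ELG1-luc cells/well; 23 nL compound via pin tool; 16 hr, 37 °C/5% CO2; ONE-Glo, 30 min RT; luminescence read.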
# [12] = Nrf2 qHTS screen for inhibitors: Validation (AID 493153; active = well fitted inhibition curve with a large enough effect in the main read-out, with a control signal flat, not every such curve was filed as active); settings: Potency: luciferase luminescence; viability change: measured here: cytotoxicity max response
# Outline: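 Concentration-response test in A549 ARE_Fluc reporter cells (5% FBS OPTI-MEM), compound exposure 18-24 h at 37°C, 5% CO2. Cell viability measured first by CellTiter-Fluor fluorescence; ARE-driven luciferase luminescence then measured as Nrf2 activity.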
# [13] = qHTS for Inhibitors of Cell Surface uPA Generation: Validation Assay (AID 493164);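 also: RAW 264.7 macrophage cells exposed to compound for 18 h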
# Outline: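 Compounds are titrated over seven points (2.45 nM–38.3 uM final) onto pre-plated RAW 264.7 cells and incubated for 18 h. Retained intracellular ATP, measured with ATP-Lite, indicates blocked lethal factor entry.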
# [14] = target: M-phase phosphoprotein 8 (Homo sapiens) (UniProt Q99549); experiment: qHTS Validation Assay for Inhibitors for MPP8 Chromodomain Interactions with Methylated Histone Tails (AID 488949);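 also: AlphaScreen signal from MPP8 chromodomain bound to biotinylated H3K9me3 peptide; top concentration of the series differs between compounds; nearly all actives have a fitted effect of over 55% in size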
# Outline: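 MPP8 (50 nM) was preincubated with biotinylated H3(1-18)K9me3 peptide (50 nM) in PBS pH 7.4, 0.01% Tween-20 for 30 min at room temperature, then with compounds for 30 min; binding was detected by AlphaScreen.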
# [15] = target: Chromobox protein homolog 1 (Homo sapiens) (UniProt P83916); experiment: qHTS Validation Assay for Inhibitors of HP1-beta Chromodomain Interactions with Methylated Histone Tails (AID 488953); also: nearly all actives have a fitted effect of over 50% in size; also: potency is read from the fitted curve at half-maximal effect
# Outline: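 AlphaScreen proximity readout: streptavidin donor and Ni-chelate acceptor beads, 10 ug/mL final, 30 min dark, RT. Complex of 50 nM HP1-beta and 50 nM b-H3(1-18)K9me3 formed 30 min, then compound-treated 30 min; PBS pH 7.4/0.01% Tween-20.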
# [16] = target: ATP-dependent 6-phosphofructokinase (Trypanosoma brucei brucei) (UniProt O15648); experiment: qHTS Assay to Find Inhibitors of T. brucei phosphofructokinase: hit validation (AID 492961);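 also: luminescence reports ADP formed as PFK phosphorylates fructose-6-phosphate with ATP; series mostly up to about 51 µM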
# Outline: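 In this biochemical qHTS validation, titrated compounds were tested against 1.25 nM PFK with 0.1 mM ATP and 0.5 mM F6P. Percent activity came from controls lacking or containing enzyme.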
# [17] = target: Thyrotropin-releasing hormone receptor (Homo sapiens) (UniProt P34981); experiment: qHTS for Small Molecule Agonists and Allosteric Enhancers of Human TRH Receptor: Validation Screen for Agonists (AID 493127;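 active = calcium activation more than 3 SD above the typical response in the agonist read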;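 also: intracellular calcium rise by fluo-8 fluorescence before TRH EC20 addition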); settings: TRH receptor agonist cell assay; at 2 µM; stronger effect = higher value
# Outline: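 Read-out: intracellular calcium release measured kinetically by FDSS (fluo-8, ex 480/em 530 nm), 1 reading/s after a 10-cycle baseline. TRHR cells, 2000/well, cultured 18 h at 33.5C, dye-loaded at room temp. Compound-evoked positive calcium signal flags agonists.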
# [18] = target: Galactokinase (Homo sapiens) (UniProt P51570); experiment: qHTS Validation Assay for Inhibitors of Human Galactokinase (GALK) (AID 493189)
# Outline: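 GALK (5 nM) with 35 uM ATP and 100 uM galactose in HEPES pH8.0, MgCl2, NaCl, DTT, BSA; 1 h at room temperature. Residual ATP read by Kinase-Glo Plus luminescence after 10 min.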
# [19] = target: Tyrosyl-DNA phosphodiesterase 1 (Homo sapiens) (UniProt Q9NUW8); experiment: Confirmation Assay for Inhibitors of Tyrosyl-DNA Phosphodiesterase (TDP1) (AID 489007); settings: recombinant human TDP1 enzymatic activity, dose-response; also: potency is read from the fitted curve at half-maximal effect; nearly all actives have a fitted effect of over 40% in size
# Outline: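 AlphaScreen read-out: streptavidin donor and anti-FITC acceptor beads (10 ug/ml) bind intact substrate, so Tdp1 removal of tyrosine-FITC lowers signal. Enzyme 1 nM, substrate 15 nM, 5 min reaction at room temperature after 15 min compound preincubation.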
# [20] = target: ATPase family AAA domain-containing protein 5 (Homo sapiens) (UniProt Q96QE3); experiment: Validation screen for small molecules that inhibit ELG1-dependent DNA repair in human embryonic kidney (HEK293T) cells expressing luciferase-tagged ELG1 (AID 493107);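 also: cells co-treated with the DNA-damaging agent 5-fluorouridine alongside compound; series mostly up to about 46 µM; inhibitors lower the ELG1-luciferase luminescence signal; nearly all actives have a fitted effect of over 70% in size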
# Outline: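 ELG1-luciferase HEK293T reporter; 5-fluorouridine + compound/DMSO, 16 hr, 37 °C, 5% CO2; ONE-Glo 30 min RT; luminescence read, qHTS format.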
# Chain of M-phase phosphoprotein 8 (Homo sapiens) (Q99549 whole entry, looked up): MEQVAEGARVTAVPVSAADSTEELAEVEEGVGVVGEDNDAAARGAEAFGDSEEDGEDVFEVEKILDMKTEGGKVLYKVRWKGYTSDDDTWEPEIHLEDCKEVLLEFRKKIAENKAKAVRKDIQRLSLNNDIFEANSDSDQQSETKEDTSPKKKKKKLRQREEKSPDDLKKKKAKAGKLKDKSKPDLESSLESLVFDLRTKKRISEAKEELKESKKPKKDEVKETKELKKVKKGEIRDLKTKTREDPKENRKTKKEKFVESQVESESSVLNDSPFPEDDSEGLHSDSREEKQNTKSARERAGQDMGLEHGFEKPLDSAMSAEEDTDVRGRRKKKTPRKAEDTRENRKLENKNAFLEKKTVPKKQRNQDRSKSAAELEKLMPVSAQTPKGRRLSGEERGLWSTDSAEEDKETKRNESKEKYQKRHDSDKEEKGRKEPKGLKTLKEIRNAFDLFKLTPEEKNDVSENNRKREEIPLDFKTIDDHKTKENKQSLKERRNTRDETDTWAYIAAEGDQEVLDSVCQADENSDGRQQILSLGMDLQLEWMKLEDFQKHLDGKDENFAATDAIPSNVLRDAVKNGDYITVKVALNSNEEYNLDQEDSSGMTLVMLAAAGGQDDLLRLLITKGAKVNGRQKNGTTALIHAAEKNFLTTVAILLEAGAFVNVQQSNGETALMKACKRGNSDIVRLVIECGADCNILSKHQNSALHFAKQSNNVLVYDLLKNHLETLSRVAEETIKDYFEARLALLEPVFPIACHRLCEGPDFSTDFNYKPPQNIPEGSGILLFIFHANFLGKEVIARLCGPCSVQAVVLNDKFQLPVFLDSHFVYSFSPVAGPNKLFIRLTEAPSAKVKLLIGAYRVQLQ
# Chain of Thyrotropin receptor (Homo sapiens) (P16473 whole entry, looked up): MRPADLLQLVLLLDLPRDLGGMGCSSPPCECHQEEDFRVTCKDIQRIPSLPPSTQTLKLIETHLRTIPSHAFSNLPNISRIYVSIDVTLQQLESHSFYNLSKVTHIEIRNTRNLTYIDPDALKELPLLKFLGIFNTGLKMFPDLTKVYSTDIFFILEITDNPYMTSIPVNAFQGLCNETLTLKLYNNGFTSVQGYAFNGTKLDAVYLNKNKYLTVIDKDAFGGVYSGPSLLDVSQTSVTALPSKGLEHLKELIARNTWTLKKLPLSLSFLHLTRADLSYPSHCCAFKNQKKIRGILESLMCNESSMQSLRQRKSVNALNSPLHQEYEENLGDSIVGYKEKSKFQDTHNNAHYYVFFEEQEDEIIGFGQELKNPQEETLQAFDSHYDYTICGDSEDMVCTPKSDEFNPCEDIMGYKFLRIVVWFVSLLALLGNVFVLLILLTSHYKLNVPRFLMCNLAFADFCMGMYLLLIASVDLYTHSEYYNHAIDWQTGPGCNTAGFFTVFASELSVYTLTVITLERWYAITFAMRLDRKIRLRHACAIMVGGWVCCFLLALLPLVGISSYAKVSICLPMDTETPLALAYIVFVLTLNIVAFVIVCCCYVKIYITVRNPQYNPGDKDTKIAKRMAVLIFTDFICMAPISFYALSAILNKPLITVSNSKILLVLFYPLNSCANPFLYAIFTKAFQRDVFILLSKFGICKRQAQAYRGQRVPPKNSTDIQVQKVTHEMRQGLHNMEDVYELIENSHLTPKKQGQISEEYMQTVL
# Chain of D(1A) dopamine receptor (Homo sapiens) (P21728 whole entry, looked up): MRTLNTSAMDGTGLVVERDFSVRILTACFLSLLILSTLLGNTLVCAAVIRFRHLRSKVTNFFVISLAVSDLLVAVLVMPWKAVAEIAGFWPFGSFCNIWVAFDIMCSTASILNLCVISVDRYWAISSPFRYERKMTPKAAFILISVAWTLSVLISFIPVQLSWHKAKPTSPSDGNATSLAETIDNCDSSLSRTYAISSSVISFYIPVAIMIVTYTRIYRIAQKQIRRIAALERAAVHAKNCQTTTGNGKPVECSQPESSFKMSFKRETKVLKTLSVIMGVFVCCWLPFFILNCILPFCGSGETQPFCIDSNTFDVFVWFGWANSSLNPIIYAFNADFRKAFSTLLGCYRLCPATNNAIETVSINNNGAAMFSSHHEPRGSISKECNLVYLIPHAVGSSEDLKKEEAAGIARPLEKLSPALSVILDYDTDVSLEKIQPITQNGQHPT
# Chain of ATP-dependent 6-phosphofructokinase (Trypanosoma brucei brucei) (O15648 whole entry, looked up): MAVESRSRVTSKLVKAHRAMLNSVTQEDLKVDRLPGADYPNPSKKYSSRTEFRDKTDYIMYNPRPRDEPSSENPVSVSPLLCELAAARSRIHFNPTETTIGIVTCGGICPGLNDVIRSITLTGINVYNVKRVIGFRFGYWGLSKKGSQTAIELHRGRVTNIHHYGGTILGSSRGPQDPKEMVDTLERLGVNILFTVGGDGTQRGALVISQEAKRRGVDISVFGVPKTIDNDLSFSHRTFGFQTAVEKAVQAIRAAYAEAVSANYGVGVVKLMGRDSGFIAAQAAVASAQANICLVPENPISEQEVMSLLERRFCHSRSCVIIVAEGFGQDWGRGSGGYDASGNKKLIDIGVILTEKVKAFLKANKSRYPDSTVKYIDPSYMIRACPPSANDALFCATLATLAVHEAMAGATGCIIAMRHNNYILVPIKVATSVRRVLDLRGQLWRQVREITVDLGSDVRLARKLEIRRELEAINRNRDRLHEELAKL
# Chain of Chromobox protein homolog 1 (Homo sapiens) (P83916 whole entry, looked up): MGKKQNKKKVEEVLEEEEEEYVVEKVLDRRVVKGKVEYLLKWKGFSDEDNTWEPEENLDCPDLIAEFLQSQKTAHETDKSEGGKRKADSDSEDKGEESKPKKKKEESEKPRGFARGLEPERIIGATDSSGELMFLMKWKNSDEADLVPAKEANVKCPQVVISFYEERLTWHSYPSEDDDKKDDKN
# Chain of Methanococcus maripaludis chaperonin (MmCpn) (Q6LX38 1-543): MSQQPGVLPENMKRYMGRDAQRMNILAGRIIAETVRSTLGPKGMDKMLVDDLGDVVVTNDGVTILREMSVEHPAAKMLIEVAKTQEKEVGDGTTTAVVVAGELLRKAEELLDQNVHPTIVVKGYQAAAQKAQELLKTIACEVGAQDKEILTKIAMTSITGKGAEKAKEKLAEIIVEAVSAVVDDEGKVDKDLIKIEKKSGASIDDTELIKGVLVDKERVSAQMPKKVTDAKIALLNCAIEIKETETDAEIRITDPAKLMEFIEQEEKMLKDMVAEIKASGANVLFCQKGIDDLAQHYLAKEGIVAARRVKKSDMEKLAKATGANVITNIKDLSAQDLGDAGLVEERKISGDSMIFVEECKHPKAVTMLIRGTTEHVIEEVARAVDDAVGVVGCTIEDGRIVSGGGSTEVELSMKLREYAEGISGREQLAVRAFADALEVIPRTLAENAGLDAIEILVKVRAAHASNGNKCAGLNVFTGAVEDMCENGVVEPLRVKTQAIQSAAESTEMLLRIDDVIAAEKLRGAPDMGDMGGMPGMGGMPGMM
# Chain of Thioredoxin reductase 1, cytoplasmic (Rattus norvegicus) (O89049 whole entry, looked up): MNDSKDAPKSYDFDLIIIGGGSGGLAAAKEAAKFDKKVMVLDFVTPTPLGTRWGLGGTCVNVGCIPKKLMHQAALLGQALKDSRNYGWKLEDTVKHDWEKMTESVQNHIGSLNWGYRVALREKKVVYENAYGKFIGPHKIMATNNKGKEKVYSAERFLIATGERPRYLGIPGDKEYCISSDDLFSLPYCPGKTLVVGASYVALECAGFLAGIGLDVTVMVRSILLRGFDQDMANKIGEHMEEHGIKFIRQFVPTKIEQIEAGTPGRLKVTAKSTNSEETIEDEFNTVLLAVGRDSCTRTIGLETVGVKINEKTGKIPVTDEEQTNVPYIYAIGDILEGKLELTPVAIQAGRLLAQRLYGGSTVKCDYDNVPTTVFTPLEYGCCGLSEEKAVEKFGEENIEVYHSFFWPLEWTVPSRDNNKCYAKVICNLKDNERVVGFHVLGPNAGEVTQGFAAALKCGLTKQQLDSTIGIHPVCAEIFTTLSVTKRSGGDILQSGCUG
# Chain of Flap endonuclease 1 (Homo sapiens) (P39748 whole entry, looked up): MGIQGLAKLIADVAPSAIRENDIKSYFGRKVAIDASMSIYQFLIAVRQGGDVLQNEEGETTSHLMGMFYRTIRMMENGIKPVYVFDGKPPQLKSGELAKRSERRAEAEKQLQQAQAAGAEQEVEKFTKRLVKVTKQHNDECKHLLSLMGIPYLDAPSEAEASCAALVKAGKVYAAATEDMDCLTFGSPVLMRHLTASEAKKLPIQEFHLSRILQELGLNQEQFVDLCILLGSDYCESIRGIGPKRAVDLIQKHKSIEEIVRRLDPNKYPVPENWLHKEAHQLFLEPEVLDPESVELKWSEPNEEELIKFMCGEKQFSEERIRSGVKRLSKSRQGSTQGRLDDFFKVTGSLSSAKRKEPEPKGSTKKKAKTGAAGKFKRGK
# Chain of Thyrotropin-releasing hormone receptor (Homo sapiens) (P34981 whole entry, looked up): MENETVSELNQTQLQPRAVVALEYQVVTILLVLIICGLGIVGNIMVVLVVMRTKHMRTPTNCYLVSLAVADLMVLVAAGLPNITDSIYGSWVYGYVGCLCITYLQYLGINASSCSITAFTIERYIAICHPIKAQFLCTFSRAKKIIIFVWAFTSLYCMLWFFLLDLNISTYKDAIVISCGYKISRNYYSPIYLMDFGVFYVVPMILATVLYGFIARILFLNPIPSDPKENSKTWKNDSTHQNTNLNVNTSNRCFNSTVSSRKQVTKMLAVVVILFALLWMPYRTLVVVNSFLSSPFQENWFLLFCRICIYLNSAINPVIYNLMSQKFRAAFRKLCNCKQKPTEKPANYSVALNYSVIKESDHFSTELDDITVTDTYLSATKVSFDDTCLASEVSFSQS
# Chain of Galactokinase (Homo sapiens) (P51570 whole entry, looked up): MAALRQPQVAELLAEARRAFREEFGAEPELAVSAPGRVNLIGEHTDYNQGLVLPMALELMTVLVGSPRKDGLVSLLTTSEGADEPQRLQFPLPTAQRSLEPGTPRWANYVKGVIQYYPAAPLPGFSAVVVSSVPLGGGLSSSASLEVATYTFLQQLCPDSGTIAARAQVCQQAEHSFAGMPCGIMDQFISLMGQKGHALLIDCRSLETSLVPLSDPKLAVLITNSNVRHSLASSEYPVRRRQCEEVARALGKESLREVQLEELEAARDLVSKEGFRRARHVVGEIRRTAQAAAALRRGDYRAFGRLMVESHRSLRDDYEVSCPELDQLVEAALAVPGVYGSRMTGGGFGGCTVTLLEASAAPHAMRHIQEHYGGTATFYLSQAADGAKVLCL
compound,measurement,setting,value
Cc1cnc(C(=O)NCCc2ccc(S(=O)(=O)NC(=O)NC3CCCCC3)cc2)cn1,Potency,[1],inactive
same,outcome,[2],inactive
same,Potency,[3],inactive
same,Potency,[4],inactive
same,outcome,[5],inactive
same,outcome,[6],inactive
same,outcome,[7],inactive
same,Potency,[8],inactive
same,Potency,[9],inactive
same,Potency,[10],inactive
same,Potency,[11],inactive
same,Potency,[12],inactive
same,viability change,[12],-0.248%
same,outcome,[13],inactive
Nc1nc2c(ncn2COC(CO)CO)c(=O)[nH]1,Potency,[1],inactive
same,outcome,[2],inactive
same,Potency,[3],inactive
same,Potency,[14],inactive
same,Potency,[15],inactive
same,outcome,[5],inactive
same,outcome,[6],inactive
same,outcome,[7],inactive
same,Potency,[8],inactive
same,Potency,[9],inactive
same,Potency,[10],inactive
same,Potency,[16],inactive
same,Potency,[11],inactive
same,activation,[17],0.625% (inactive)
same,Potency,[12],inactive
same,viability change,[12],2.85%
same,outcome,[13],inactive
same,Potency,[18],inactive
COc1ccccc1N1CCN(CC(O)COc2cccc3ccccc23)CC1 (stereo not drawn),Potency,[1],inactive
same,outcome,[2],inactive
same,Potency,[3],inactive
same,Potency,[4],inactive
same,Potency,[15],39.8 µM (active)
same,outcome,[5],inactive
same,outcome,[6],inactive
same,outcome,[7],inactive
same,Potency,[8],inactive
same,Potency,[9],inactive
same,Potency,[10],inactive
same,Potency,[11],inactive
same,Potency,[12],inactive
same,viability change,[12],-28.8%
same,outcome,[13],inactive
same,Potency,[18],inactive
NC12CC3CC(CC(C3)C1)C2,Potency,[1],inactive
same,outcome,[2],inactive
same,Potency,[3],inactive
same,Potency,[14],inactive
same,Potency,[15],inactive
same,outcome,[5],inactive
same,outcome,[6],inactive
same,Potency,[8],inactive
same,Potency,[9],inactive
same,Potency,[10],inactive
same,Potency,[11],inactive
same,outcome,[13],inactive
CC[N+](CC)(CC)CCOc1cccc(OCC[N+](CC)(CC)CC)c1OCC[N+](CC)(CC)CC,Potency,[1],inactive
same,outcome,[2],inactive
same,Potency,[4],inactive
same,outcome,[5],inactive
same,outcome,[6],inactive
same,outcome,[7],inactive
same,Potency,[8],inactive
same,Potency,[9],inactive
same,Potency,[10],inactive
same,Potency,[16],inactive
same,Potency,[11],inactive
same,outcome,[13],inactive
same,Potency,[18],inactive
CS(=O)(=O)Nc1ccc([N+](=O)[O-])cc1Oc1ccccc1,Potency,[1],inactive
same,outcome,[2],inactive
same,Potency,[3],inactive
same,Potency,[14],inactive
same,Potency,[15],inactive
same,outcome,[5],inactive
same,outcome,[6],inactive
same,outcome,[7],inactive
same,Potency,[8],inactive
same,Potency,[9],inactive
same,Potency,[10],inactive
same,Potency,[19],8.91 µM (active)
same,Potency,[16],inactive
same,Potency,[11],inactive
same,activation,[17],1% (inactive)
Nc1nnc(-c2cccc(Cl)c2Cl)c(N)n1,Potency,[1],inactive
same,Potency,[3],inactive
same,Potency,[4],inactive
same,Potency,[14],inactive
same,Potency,[15],inactive
same,outcome,[5],inactive
same,outcome,[6],inactive
same,outcome,[7],inactive
same,Potency,[8],inactive
same,Potency,[10],inactive
same,Potency,[16],inactive
same,Potency,[11],inactive
same,activation,[17],0.938% (inactive)
same,Potency,[12],inactive
same,viability change,[12],-4.23%
same,outcome,[13],inactive
same,Potency,[18],inactive
CN1C2CCC1CC(OC(=O)C(CO)c1ccccc1)C2 (stereo not drawn),Potency,[1],inactive
same,Potency,[14],inactive
same,outcome,[5],inactive
same,outcome,[6],inactive
same,Potency,[8],inactive
same,Potency,[9],inactive
same,Potency,[10],inactive
same,Potency,[11],inactive
same,Potency,[12],inactive
same,viability change,[12],0.769% and 1.89%
same,outcome,[13],inactive
same,Potency,[18],inactive
O=C1N(c2ccccc2)c2ccccc2C1(Cc1ccncc1)Cc1ccncc1,outcome,[2],inactive
same,Potency,[3],inactive
same,Potency,[4],inactive
same,Potency,[14],inactive
same,Potency,[15],inactive
same,outcome,[5],inactive
same,outcome,[6],inactive
same,Potency,[8],inactive
same,Potency,[9],inactive
same,Potency,[10],inactive
same,Potency,[16],inactive
same,Potency,[11],inactive
same,Potency,[20],inactive
same,activation,[17],1.31% (inactive)
same,outcome,[13],inactive
same,Potency,[18],inactive
